DAX1 inh-1: NR0B1 (DAX1) inhibition. inhibition, % at 6.75 µM. AID 504766. P51843. hit rate 0.99% among 340,000. HEK293 Gal4-DAX1 luciferase reporter, luminescence;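 active means inhibition above the mean over all tested compounds plus 3 SD, cut at about 4.2% in these data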;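 further: 0% = DAX1-transfected cells with DMSO and 100% = empty-vector control cells with DMSO; inhibition shows as a rise in luminescence from relieved DAX1 repression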
hgDAF12 agonist: agonists of H. glycines DAF-12 nuclear receptor | HEK293 GAL4-hgDAF12 UAS-luciferase reporter, agonist luminescence; normalized to butyrate control | activation, % at 6.8 µM | hit rate 1.8% among 370,000 | AID 687014;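 active means activation above a cutoff set at the mean of all screened compounds plus 3 SD, cut at about 10% in these data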;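 further: 0% = DMSO wells and 100% = sodium butyrate wells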
DAX1 inh-2: blocks DAX1 repression of SF-1 activated StAR promoter. inhibition, % at 6.8 µM. HEK293T StAR-luciferase reporter, SF-1/DAX-1 repression relief. hit rate 1.1% among 370,000. AID 652010;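 active means inhibition above the mean over all tested compounds plus 3 SD, cut at about 3.6% in these data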;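 further: 0% = DAX-1 cells with DMSO and 100% = cells lacking DAX-1 with DMSO; higher inhibition means more luminescence from relief of DAX-1 repression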
ssDAF-12 act: S. stercoralis DAF-12 activation, primary screen. HEK293 ssDAF-12/GRIP1 lit1-tk-luc reporter, luminescence; % of 3 µM dafachronic acid response. activation, % at 6.8 µM. hit rate 1% among 370,000. AID 652126;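 active means activation above the mean over all tested compounds plus 3 SD, cut at about 0.9% in these data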;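 further: 0% = DMSO-only wells and 100% = 3 µM delta7-dafachronic acid wells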
hcDAF-12 act: activators of H. contortus DAF-12 nuclear receptor | HEK293 hcDAF-12 lit1-tk-luc reporter, luminescence; 0% DMSO, 100% Δ7-dafachronic acid | AID 652067 | activation, % at 6.8 µM | hit rate 1.4% among 370,000;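 active means activation above the mean of all tested compounds plus 3 SD, cut at about 5.5% in these data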;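 further: 100% = response to 3 µM Δ7-dafachronic acid high control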
LXRb hcDAF ctr: activates human LXR-beta, counter-screen for hcDAF-12 agonists; shares compounds with hcDAF-12 act; HEK293 Gal4-LXR tk-luc reporter, luminescence, 24 h; normalized: DMSO 0%, positive control 100%; activation, % at 6.8 µM; 3,400 tested, under 10 active; AID 743027;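 active means mean percent activation of the reporter above a cutoff set as the average over tested compounds plus their standard deviation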
Target sequence (P55055 whole entry, looked up, the tested form may be a part): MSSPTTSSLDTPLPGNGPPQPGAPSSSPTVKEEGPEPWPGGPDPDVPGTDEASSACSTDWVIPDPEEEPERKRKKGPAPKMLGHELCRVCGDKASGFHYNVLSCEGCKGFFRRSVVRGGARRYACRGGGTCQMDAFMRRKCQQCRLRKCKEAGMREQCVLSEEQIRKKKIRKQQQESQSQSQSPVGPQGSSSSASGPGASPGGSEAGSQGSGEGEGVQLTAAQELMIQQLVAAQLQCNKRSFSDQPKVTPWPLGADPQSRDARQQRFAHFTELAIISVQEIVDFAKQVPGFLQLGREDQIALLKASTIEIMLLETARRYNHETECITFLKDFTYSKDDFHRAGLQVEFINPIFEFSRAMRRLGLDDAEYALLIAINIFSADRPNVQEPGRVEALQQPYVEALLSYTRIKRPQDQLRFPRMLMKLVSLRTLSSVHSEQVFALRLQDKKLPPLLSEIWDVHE
hcDAF12 conf: confirmation of H. contortus DAF-12 agonists; hit rate 61% among 3,400; activation, % at 6.8 µM; HEK293 hcDAF-12 lit1-tk-luc reporter, luminescence; % of Δ7-dafachronic acid response; AID 743032; shares compounds with hcDAF-12 act;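 active means mean activation across triplicate tests above the threshold derived from the earlier primary screen, cut at about 5.5% in these data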;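 further: 0% = DMSO only wells and 100% = 3 µM Δ7-dafachronic acid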
Starred values were filed as active, the others as inactive; . = no result shown. Shown are actives, neighbours in structure and some others; about 4.1% of the full set was active somewhere.

SMILES	DAX1 inh-1	hgDAF12 agonist	DAX1 inh-2	ssDAF-12 act	hcDAF-12 act	LXRb hcDAF ctr	hcDAF12 conf
Cc1c(N=C2NN=C(c3c[nH]c4ccccc34)CS2)c(=O)n(-c2ccccc2)n1C	-1	2	-1	0	7.0*	0	2
O=S(=O)(Nc1c(O)ccc2ccccc12)c1ccc(F)cc1	3	1	1	1.1*	8.1*	0	8.6*
COc1ccc(C(CC(=O)Nc2nccs2)C(C)C)cc1 (stereo not drawn)	1	-2	0	-1	-2	.	.
C/C(=N\NS(=O)(=O)c1ccc([N+](=O)[O-])cc1)c1c[nH]c2ccccc12	1	1	-1	0	11*	0	2
Cc1nc(CCNS(=O)(=O)c2cccs2)cs1	1	2	1	-1	0	.	.
CCc1ccc(Cn2c(=O)n(Cc3ccc(C(=O)NCCCOC)cc3)c(=O)c3ccccc32)cc1	.	0	0	-1	1	.	.
CC(=O)Nc1nc2ncccn2c1-c1ccccc1	.	-1	0	-1	-2	.	.
CC(=O)c1c(C)[nH]c(C(=O)OCC(=O)Nc2cc(Cl)ccc2[N+](=O)[O-])c1C	-1	1	0	-1	7.0*	0	0
Cc1cccc(S(=O)(=O)Nc2nc3ccccc3nc2NCC2CCCO2)c1 (stereo not drawn)	0	3	0	-2	-1	.	.
O=C(NCCc1ccc([N+](=O)[O-])cc1)c1ccccc1	1	3	0	-2	0	.	.
COC(=O)C1=C(C)N(C)C(=NCc2ccc3c(c2)OCO3)NC1c1cccc(Cl)c1 (stereo not drawn)	.	-1	0	-1	-1	.	.
O=c1nc2s/c(=C\c3ccc(-c4ccccc4[N+](=O)[O-])o3)c(=O)n2nc1-c1ccccc1	0	3	0	0	6.9*	0	3
Cc1ccc(-n2c3c(cc(C(=O)NC4CCSC4=O)c2=O)C(=O)CC(C)(C)C3)cc1 (stereo not drawn)	0	0	0	-1	6.9*	0	-1
CCN(CC)C(=O)CC[C@H]1CC[C@]2(CCCN(C(=O)c3ccco3)C2)O1	.	1	1	-1	-2	.	.
Cc1ccccc1N=C1NN=C(c2ccccc2F)CS1	2	13*	3	1	9.4*	1	11*
O=C1/C(=C/Nc2ccc3c(c2)OCO3)CCc2ccccc21	-3	9	1	0	9.4*	1	7.5*
Cc1cccc2sc(NNC(=O)C3=COCCO3)nc12	3	3	0	-1	2	.	.
O=C(/C=C/Nc1cccc([N+](=O)[O-])c1)c1cccs1	3	13*	2	1.8*	13*	2	14*
CC(C)CSc1nnc2c3ccccc3n(C)c2n1	10*	10	2	1.6*	14*	1	11*
COC(=O)[C@]12CCCCC=C1N(Cc1cccc3ccccc13)C(=O)[C@H](CC(=O)NCc1ccc(OC)c(OC)c1)C2	.	-16	-8	-3	-6	.	.
CCCCNC(=O)C[C@H]1C[C@@]2(C(=O)OC)C(=C[C@H](COCc3ccccc3)O[C@@H]2C)N(Cc2ccccc2)C1=O	.	0	-1	-2	-2	.	.
Oc1ccccc1-c1cc(-c2ccco2)[nH]n1	1	12*	2	1	7.6*	1	9.2*
Nc1nc2ncccc2cc1C(=O)c1c[nH]c2ccccc12	.	4	0	0	2	.	.
NS(=O)(=O)c1ccc(CCNC(=O)c2ccc3ccccc3n2)cc1	0	6	1	1	6.8*	0	8.5*
CCOC(=O)N1CCC(NC(=O)c2ccc(Cl)cc2)CC1	1	0	0	-1	2	.	.
SMILES	DAX1 inh-1	hgDAF12 agonist	DAX1 inh-2	ssDAF-12 act	hcDAF-12 act	LXRb hcDAF ctr	hcDAF12 conf
Nc1nc(-c2ccccc2)ns1	1	4	2	1	6.9*	0	6.1*
Cc1sc(NC(=O)c2ccc(Cl)s2)c(C(N)=O)c1C	4.6*	13*	2	2.0*	10*	1	14*
COc1cc(Cc2nc3ccc(S(=O)(=O)N4CCOCC4)cc3[nH]2)cc(OC)c1OC	0	1	-1	-2	8.0*	0	-1
CNc1cc(-c2ccc(C(=O)OC)cc2)ncn1	.	5	2	0	1	.	.
O=C(COC(=O)c1ccc(OC(F)F)cc1)NCC1CCCO1 (stereo not drawn)	1	4	-2	-1	-1	.	.
COCCCNC(=O)Cn1nnc(-c2ccccc2NC(=O)c2ccccc2F)n1	-1	-4	-1	-2	-1	.	.
CCOc1ccccc1C(=O)NCC(=O)Nc1ccc(-c2ccccc2)cc1	3	2	0	1	6.6*	0	4
CN(C)c1cc2c3ccccc3n(C)c2cc1N	2	4	0	0	7.6*	0	4
COc1ccc2nc(NC(=O)c3cccc(N4C(=O)CCC4=O)c3)sc2c1	-1	0	0	-1	2	.	.
Cc1c(C(=N)C(C#N)C#N)c(=N)oc2c1ccc1ccccc12	0	3	0	1	8.2*	0	8.1*
C[C@@H]1CCN(C2CC2)S(=O)(=O)c2ccc(N3CCC[C@H]3CO)cc2O1	.	-3	0	-1	-3	.	.
CCOC(=O)C1=C(C(=O)OCC)C2N(Cc3ccccc3)c3ccccc3[C@@]23C[C@@H](C(=O)OC)N(S(=O)(=O)c2ccc(C(F)(F)F)cc2)C3=N1 (stereo partly drawn)	.	1	0	-1	2	.	.
Clc1ccc2nc(-c3ccc4c(c3)OCO4)cn2c1	-1	5	3.7*	-1	7.5*	1	7.1*
C=CCSc1cc(C)nc2c(-c3ccccc3)cnn12	4.9*	12*	3	2.9*	12*	1	6.9*
CC(C)NC(=O)c1ccc(NC(=O)CC2SC(N3CCCC3)=NC2=O)cc1 (stereo not drawn)	0	2	-1	-2	0	.	.
Nc1nn(-c2ccccc2)c(N)c1N=Nc1ccc2c(c1)OCO2	-1	20*	2	0	8.4*	2	6.5*
C=CCN1[C@@H](CC(C)C)COc2cc(N3CCSCC3)ccc2S1(=O)=O	.	-2	-1	-1	3	.	.
Cc1[nH]n(C(N)=S)c(=O)c1N=Nc1ccc(Br)cc1	2	5	1	0	7.3*	1	14*
Nc1c2c(nc3sc4c(c13)CCCC4)-c1ccccc1CC2	3	10	3	1.1*	7.6*	2	11*
CCC1CCCCN1C(=O)n1ncc(C(O)(c2ccccc2)c2ccccc2)n1 (stereo not drawn)	.	-9	.	-2	-4	.	.

Bioassay records (PubChem)
